# Assay outcomes deposited in PubChem by National Center for Advancing Translational Sciences (NCATS).
# HP1b binding inh: HP1-beta chromodomain-methylated histone interaction inhibition. P83916. AlphaScreen HP1-beta / biotin-H3K9me3 peptide binding. Potency, µM (highest dose often 114 µM), usual class: inhibitors. hit rate 0.56% among 390,000; further: nearly all actives have a fitted effect of over 70% in size
#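 Compound inhibition of the preformed complex between 50 nM HP1-beta and 50 nM biotinylated H3K9me3 peptide was read by AlphaScreen. Buffer was PBS pH 7.4 with 0.01% Tween-20. Incubations ran 30 min at room temperature, with 10 ug/mL donor/acceptor beads.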
# G9a inh: G9a (human) methyltransferase inhibition. hit rate 8.8% among 350,000. Potency, µM (series often up to 102 µM), actives largely listed as inhibitors. AID 504332. Q96KQ7. G9a H3K9 monomethylation, AlphaScreen, 2 h; further: nearly all actives have a fitted effect of over 75% in size
#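 Step 1: enzyme (final 20 nM) with compound, 15 min RT. Step 2: substrate peptide 500 nM and SAM 20 uM, 2 h RT. Step 3: anti-H3K9me1 antibody and AlphaScreen beads, 10 min, then plate read.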
# BAZ2B block: inhibitors of human BAZ2B bromodomain | AlphaScreen BAZ2B-H3K14Ac peptide displacement | Potency, µM (series often up to 114 µM), actives largely listed as inhibitors | hit rate 4.4% among 360,000 | AID 504333; further: nearly all actives have a fitted effect of over 60% in size
#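 AlphaScreen displacement of biotin-H3(5-23)K14Ac peptide (50 nM final) from BAZ2B (50 nM final) in PBS pH 7.4, 0.01% Tween-20; complex preformed 30 min RT, then compounds (top 110 uM) 30 min RT, beads 20 min dark.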
# GLS inhibitor: blocks human kidney-isoform glutaminase activity. O94925. GLS enzymatic activity, qHTS titration. Potency, µM (highest dose often 45.5 µM), hits mostly inhibitors. hit rate 0.21% among 410,000. AID 624170
# Target sequence (O94925 whole entry, looked up, canonical isoform): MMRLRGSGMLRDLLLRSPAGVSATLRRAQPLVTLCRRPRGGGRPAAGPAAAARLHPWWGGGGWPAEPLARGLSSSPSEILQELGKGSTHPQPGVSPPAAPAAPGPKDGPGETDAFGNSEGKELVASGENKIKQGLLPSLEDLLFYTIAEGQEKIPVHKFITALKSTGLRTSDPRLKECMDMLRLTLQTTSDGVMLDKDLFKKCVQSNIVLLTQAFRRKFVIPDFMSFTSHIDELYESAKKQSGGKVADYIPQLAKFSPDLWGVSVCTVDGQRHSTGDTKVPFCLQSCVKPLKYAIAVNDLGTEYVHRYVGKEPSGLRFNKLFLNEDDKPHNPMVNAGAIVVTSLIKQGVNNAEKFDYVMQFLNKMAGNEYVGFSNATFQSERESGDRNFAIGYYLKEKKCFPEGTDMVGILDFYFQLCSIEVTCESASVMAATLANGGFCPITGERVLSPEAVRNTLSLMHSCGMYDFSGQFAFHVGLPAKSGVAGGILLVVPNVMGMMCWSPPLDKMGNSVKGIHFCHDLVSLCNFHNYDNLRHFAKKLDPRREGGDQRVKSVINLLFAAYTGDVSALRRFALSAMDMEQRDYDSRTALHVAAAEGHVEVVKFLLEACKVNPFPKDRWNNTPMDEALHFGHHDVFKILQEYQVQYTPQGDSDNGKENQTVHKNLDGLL
#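 hKGA in 45 mM KH2PO4 (pH 8.2), 0.02% Tween-20 with compound, then 1mM L-Glutamine (stock as added) plus glutamate oxidase/HRP/Amplex red coupling mix. Fluorescence read initially and after 30 min at RT; signal change reflects glutamate formation.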
# JMJD2A Tudor inh: blocks the human JMJD2A Tudor domain | AlphaScreen JMJD2A-Tudor / H3K4me3 peptide binding | Potency, µM (doses to about 114 µM), hits mostly inhibitors | O75164 | hit rate 4.4% among 390,000; further: nearly all actives have a fitted effect of over 50% in size
# A number is an active result; i = inactive; ? = inconclusive; nt = no result shown; ! = a repeat was not active; [ ] = remark or other dose. Sampled rows, rich in hits. Any-hit rate of the full collection: about 10%. The call rests on the fitted dose curve; in most records, active means well fitted curve in the direction sought with a large enough effect; inconclusive means small, poorly fitted or top-dose-only effect, or another doubt; inactive means no such curve, though single readings can be large; an effect the other way counts as inactive or inconclusive.
SMILES,HP1b binding inh,G9a inh,BAZ2B block,GLS inhibitor,JMJD2A Tudor inh
CN(CC(=O)Nc1ccccc1C(F)(F)F)C(=O)CN1C(=O)C2CCCCC2C1=O (stereo unspecified),i,i[0.501 µM],i,i,i
COc1ccccc1-c1nnc(NC(=O)c2ccc(S(=O)(=O)N3CCOCC3)cc2)o1,i,i[12.7 µM],i,i,79.4µM
CCN(CC)S(=O)(=O)c1cccc(C(=O)Nc2ccccc2C(=O)Nc2ccc(OC)cc2)c1,i,i,i,i,i
Cc1noc(C)c1CSCC(=O)Nc1cc(C(F)(F)F)ccc1N1CCCCC1,i,40µM,i,i,i
CC(=O)Oc1ccc(C(=O)[C@H]2[C@H]3C(=O)N(c4ccc(C)cc4C)C(=O)[C@H]3[C@@H]3C=CC=NN32)cc1,i,3.5µM,i,i,?
Cc1cc(C)n2nc(CNC(=O)c3ccc(Cl)cc3)nc2n1,i,i,i,i,i
Nc1nc(-c2ccccn2)nc(N)c1Cc1c(F)cccc1Cl,i,i,8.9µM,i,79µM
COc1ccccc1-n1nnnc1SCC(=O)NC1CC1,i,i,i,?,i
O=C(CSc1nc2c([nH]c3ccccc32)c(=O)n1-c1ccc(Cl)cc1)NC1CCCCC1,i,i,i,i,i
CCOc1ccccc1-n1c(N)c(C(N)=O)sc1=S,i,35µM,i,i,i
CN(Cc1ccccc1)C(=O)c1ccc2sc([C@H]3C[C@H](O)[C@@H](CO)O3)nc2c1,nt,nt,nt,i,nt
COc1ccc(S(=O)(=O)N2CCN(Cc3ccccc3)CC2)cc1,i,i,i,i,i
C/C(=N\NC(=S)Nc1cccc(C)c1)c1cccc(N)c1,?,?,?,i,?
CC(=O)Nc1ccc(C(=O)OCC(=O)NC2CCCCCC2)cc1,nt,nt,nt,i,nt
O=C(O)c1cc(N/N=C/c2ccc(-c3ccccc3)cc2)ccc1Cl,i,i[0.501 µM],?,?,32µM
CCCCSCCCNC(=O)CN1C(=O)COc2ccc(S(=O)(=O)N3CCCC3)cc21,i,i,i,i,i
Cc1ccc(C(=O)N/C(=C/c2ccco2)C(=O)O)cc1,i,i,i,i,i
Cc1nc(SCC(=O)NC2(C#N)CCCC2)n(CC(C)C)c1C,i,40µM,i,i,i
c1ccc(C2Oc3ccccc3C3CC(c4cccs4)=NN32)cc1 (stereo unspecified),i,i,i,i,i
CCN1CCN(CCOc2cccc(Cl)c2Cl)CC1,?,nt,17.8µM,i,3.98µM
Cn1c(=O)oc2cc(S(=O)(=O)NCc3cccnc3)ccc21,i,nt,i,i,i
Cc1cccc(C(=O)Oc2csc(=S)n2C(=O)c2cccc(C)c2)c1,i,1.6µM,?,?,?
O=C(CC(c1cccs1)N1Cc2ccccc2C1=O)Nc1ccccc1F (stereo unspecified),i,i,i,i,i
COc1ccc(N2CCN(Cc3cc(=O)c(OCC(=O)NC4CCCC4)co3)CC2)cc1,i,56µM,i,i,i
C[C@@H]1CN([C@@H](C)CO)C(=O)c2cc(Br)cnc2O[C@H]1CN(C)C(=O)c1ccc2c(c1)OCO2,nt,nt,nt,i,nt
SMILES,HP1b binding inh,G9a inh,BAZ2B block,GLS inhibitor,JMJD2A Tudor inh
COc1ccc(CN2CCC(N3CC(C)OC(C)C3)CC2)c(OC)c1 (stereo unspecified),40µM,8.9µM,32µM,i,0.79µM
CN(C)S(=O)(=O)c1ccc(Cl)c(NC(=O)COC(=O)/C=C/c2ccco2)c1,i,?,56.2µM,i,i
Cc1ccc2nc(SCC(=O)Nc3ncccn3)[nH]c2c1,i,nt,?,i,i
COCCCNC(=O)CCCN1C(=O)CCn2nc(-c3cn(C)c4ccccc34)cc21,i,i,i,i,i
O=c1[nH]c2cc3c(cc2cc1CN(Cc1cccnc1)Cc1nnnn1Cc1ccco1)OCCO3,i,?,?,i,?
CC(=O)CCc1oc2ccc(C)cc2c1-c1ccccc1,i,i,i,i,i
Cc1cc(C(F)F)n2nc(C(=O)Nc3sc4c(c3C(N)=O)CCC4)nc2n1,i,40µM,i,i,i
NS(=O)(=O)c1ccc(NC(=O)CN2CCN(S(=O)(=O)c3ccc(F)cc3)CC2)cc1,i,i,i,?,14.1µM
Cc1cccc(N2CCN(C(=O)CCc3nc4ccccc4c(=O)[nH]3)CC2)c1C,i,nt,nt,i,i
C=CCN=C1N[C@@H](c2cccc(C(F)(F)F)c2)C(C(=O)OC)=C(C)N1CC,i,28µM!,?,i,?
CCc1ccc(NC(=O)CCc2ccc(CC)o2)cc1,i,nt,i,i,i
Cc1[nH]c2ccccc2c1C(c1ccccn1)c1c(C)[nH]c2ccccc12,i,28µM,35µM,i,i
CCN(CC)c1ccc(C2C(C(=O)OCCOC(C)C)=C(C)NC3=C2C(=O)CCC3)cc1 (stereo unspecified),i,10µM,50µM,i,?
O=C(O)CC1SC(=O)N(Cc2ccccc2)C1=O (stereo unspecified),i,?,i,i,i
COc1cccc(CCNC(=O)C2CCC(=O)N(Cc3cccc(OC)c3)C2)c1 (stereo unspecified),i,i,i,i,i
O=C(N/N=C/c1ccccc1Cl)c1ccncc1,i,nt,i,i,i
CC1(C)CC(=O)C(CC(=O)Nc2cc(C(F)(F)F)ccc2Cl)C(=O)C1,i,i,i,i,i
O=[N+]([O-])c1cccc(N=Nc2ccc(O)cc2O)c1,i,nt,nt,i,?
COC(=O)c1c(NC(=O)CSc2nnc(-c3ccco3)n2C)sc(C)c1C,?,i,i,i,79µM
COc1cccc(OCCOCCOc2ccc(C)cc2[N+](=O)[O-])c1,i,i,i,i,i
CCOc1ccc(/C=N/NC(=O)c2ccncc2)cc1OC,nt,nt,nt,i,nt
COC(=O)c1sc(S(=O)(=O)NCC(=O)O)c(C(=O)OC)c1C,i,70.8µM,?,i,i
CN(C)c1ccc(CNC(=O)CCCn2ccc3cc(S(=O)(=O)N4CCCC4)ccc32)cc1,i,8.91µM,?,i,?
CCCCNC(=O)C1CCN(Cc2ccc(OCc3ccccc3)c(OC)c2)CC1,i,14µM,?,i,22µM
O=C(C[n+]1cc(Br)cc(Br)c1)c1ccccc1,i,i,i,i,i
CCCN1CNc2c(c(=O)[nH]c(=S)n2CCc2ccc(OC)cc2OC)C1,i,nt,nt,nt,i
O=c1c(/C=N/N2CCOCC2)c(C(F)(F)F)[nH]n1-c1ccccc1,i,39.8µM,i,i,i
